Results filed as inconclusive are left out. Activity calls are given as the source filed them. Calls come from the whole dose curve; as a rule, active = well fitted inhibition curve with a large enough effect; inconclusive = small, poorly fitted or top-dose-only effect; inactive = flat fitted curve, though single readings scatter.

Galactokinase (Homo sapiens), sequence (P51570 whole entry, looked up): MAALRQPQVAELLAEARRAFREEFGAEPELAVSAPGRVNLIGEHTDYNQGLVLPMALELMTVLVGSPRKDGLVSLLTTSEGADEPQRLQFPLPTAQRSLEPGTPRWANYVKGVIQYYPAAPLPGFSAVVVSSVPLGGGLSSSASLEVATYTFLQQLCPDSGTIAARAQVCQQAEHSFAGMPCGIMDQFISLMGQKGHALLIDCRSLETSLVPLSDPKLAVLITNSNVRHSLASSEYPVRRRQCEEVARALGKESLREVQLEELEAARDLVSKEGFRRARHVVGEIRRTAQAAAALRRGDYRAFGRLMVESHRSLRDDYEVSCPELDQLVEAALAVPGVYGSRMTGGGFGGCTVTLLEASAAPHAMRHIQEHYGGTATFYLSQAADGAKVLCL

This test concerns the target Galactokinase (Homo sapiens) (UniProt P51570). Nature of the test: Confirmation Assay for Inhibitors of Human Galactokinase (GALK): SAR round 2. The settings on record: Recombinant GALK, Kinase-Glo ATP depletion luminescence; series mostly up to 57.5 µM; activity, negative = inhibition: at the top concentration. From the text: NIH Molecular Libraries Probe Production Centers Network [MLPCN] NIH Chemical Genomics Center [NCGC] MLPCN Grant: R03 MH085689-01 Assay Submitter (PI): Kent Lai (University of Utah School of Medicine, 50 N Mario Capecchi Drive, Salt Lake City, UT 84132) NCGC Assay Overview Inherited deficiency of galactose-1-phosphate uridyltransferase (GALT) can result in a potentially lethal disorder called Classic Galactosemia (OMIM 230400). Several lines of evidence indicate that an elevated level of galactose-1-phosphate (gal-1-p), the product of galactokinase (GALK), is a major, if not sole, pathogenic mechanism in patients with classic galactosemia. Therefore, finding inhibitors of GALK is a potential novel therapy for this inherent metabolic disease and is the long term goal of this project. Active compounds observed in the qHTS GALK assay (AID: 1868) were cherry picked and re-screened for validation. GALK (provided by Kent Lai) was assayed using ATP and D-(+)-Galactose (Sigma-Aldrich cat# G0750) as substrates. Promega Kinase-Glo Plus (cat# V3774) technology was used to detect the residual ATP following kinetic reaction. Briefly, the Kinase-Glo Plus contains Ultra-Glo [1] luciferase and D-luciferin which generates a bioluminescence signal from the remaining ATP. Kinase reactions with and without GALK were used as negative and positive controls together with Protein Tyrosine Phosphatase CD45 inhibitor (EMD Bioscience cat# 540215) which is shown to inhibit GALK activity.
NCGC Assay Protocol Summary: Three uL/well of ATP-buffer solution (35 uM ATP, 20mM HEPES pH8.0, 5 mM MgCl2, 60 mM NaCl, 1 mM DTT, 0.01% BSA final concentration) was dispensed into 1536-well, assay plates (Greiner, solid white medium-binding plates) with Aurora Discovery BioRAPTR Flying Reagent Dispenser (FRD; Beckton-Dickenson). Compound and control solution (23 nL) was transferred to the assay plate using the Kalypsys 1536-pin tool apparatus. One uL/well GALK-galactose solution (5 nM GALK, 100 uM galactose, 20 mM HEPES pH8.0, 5 mM MgCl2, 60 mM NaCl, 1 mM DTT, 0.01% BSA final concentration) was then added using the FRD yielding a total kinase reaction volume of 4 uL/ well. After 1 hour of room temperature incubation, 4 uL Kinase-Glo Plus reagent was added for a final assay volume of 8 uL/well. Luminescence was detected with the ViewLux plate reader (Perkin Elmer, Waltham, MA) after 2 min incubation using a 1 sec exposure time and 2x binning.
In general terms: Kinase-Glo reads ATP consumption through a luciferase reaction.
Turning to `Cc1nc(Nc2nc3ccccc3o2)nc2c1CCCC2`, the “activity, negative = inhibition” value is 0.459% (inactive).
Consider `O=C1CCCC2=C1[C@@]1(CCC(c3ccccc3)C1)N=C(Nc1nc3ccccc3o1)N2` (some centres not stated), for which the “activity, negative = inhibition” value was -7.78% (inactive).
With `O=C1CCCC2=C1C(c1ccccc1)N=C(Nc1nc3ccccc3o1)N2` (configuration not stated), the Potency is 34.3 µM (active).
Consider `O=C1CCCC2=C1C(c1cccc(Oc3ccccc3)c1)N=C(Nc1nc3ccccc3o1)N2` (configuration not stated), for which the “activity, negative = inhibition” value is -10.9% [at 172 µM] (inactive).
With `CC(C)(C)C(=O)Nc1ccc2c(c1)C(=O)C(=O)c1ccccc1-2`, the Potency was 2.59 µM (active).
For the compound `Cc1ccc(C2N=C(Nc3nc4ccccc4o3)NC3=C2C(=O)CCC3)s1` (configuration not stated), the Potency was 61.1 µM (active).
On to `O=C1CCCC2=C1C(c1ccncc1Cl)N=C(Nc1nc3ccccc3o1)N2` (configuration not stated), for which the Potency was 15.3 µM (active).
Turning to `CC(C)c1nc(Nc2nc3ccccc3o2)nc2c1CCCC2`, the “activity, negative = inhibition” value is -1.14% (inactive).
Take `O=C1CCCC2=C1C(c1ccccc1Cl)N=C(Nc1nc3ccccc3o1)N2` (configuration not stated): the Potency was 2.66 µM (active).
For the compound `COc1cccc(C2N=C(Nc3nc4ccccc4o3)NC3=C2C(=O)CCC3)c1` (configuration not stated), the Potency is 18.8 µM (active).
For `Cc1ccc(N(CC(=O)Nc2ccc(OC(F)(F)F)cc2)S(=O)(=O)c2c(C)noc2C)cc1`, the “activity, negative = inhibition” value was -9.27% [at 115 µM] (inactive).
For the compound `O=C1CCCC2=C1C(c1ccccc1C(F)(F)F)N=C(Nc1nc3ccccc3o1)N2` (configuration not stated), the Potency is 12.2 µM (active).
